Laboratory results as given in PubChem BioAssay (NCI).
About 83,000 compounds went through this panel and 20% of them were active in at least one assay; those are over-represented in the sample as a whole.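 Step 1: grow cells in 96-well plates. Step 2: add test compound at a single concentration. Step 3: incubate 48 h. Step 4: record percent growth.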 A number with no mark means an inactive call. The source made the active and inactive calls. Rule for the calls: active = growth percent below 10; inactive = the rest.

Assays:
Assay in all cases: NCI-60 one-dose screen, 48 h (100 = growth as untreated, 0 = no growth, -100 = all killed)
Conditions in all cases: 10 µM unless noted
NCI-H23 lung = test system: NCI-H23 lung
NCI-H226 lung = test system: NCI-H226 lung
NCI-H322M lung = test system: NCI-H322M lung
HOP-62 NSCLC = test system: HOP-62 NSCLC
NCI-H460 lung = test system: NCI-H460 lung
HOP-92 NSCLC = test system: HOP-92 NSCLC
NCI-H522 lung = test system: NCI-H522 lung
A549/ATCC NSCLC = test system: A549/ATCC NSCLC
786-0 renal = test system: 786-0 renal
COLO 205 colon = test system: COLO 205 colon

## CN1CCN(Cc2ccc(NC(=O)c3cncc(C#Cc4c(N)ncc5cc(F)ccc45)c3)cc2C(F)(F)F)CC1
NCI-H23 lung
  growth: -39.5% (active)
NCI-H226 lung
  growth: 22.2%
NCI-H322M lung
  growth: 40.5%
HOP-62 NSCLC
  growth: 45.1%
NCI-H460 lung
  growth: -19.8% (active)
HOP-92 NSCLC
  growth: -14.2% (active)
NCI-H522 lung
  growth: 34.4%
A549/ATCC NSCLC
  growth: 45%
786-0 renal
  growth: -94% (active)
COLO 205 colon
  growth: -20.5% (active)

## Nc1nc(N)c2c(n1)NC(c1ccc3c(c1)OCO3)CC(c1cccc(Nc3ccncc3)c1)=N2 (stereo not given)
NCI-H23 lung
  growth: 90%
NCI-H226 lung
  growth: 84.6%
NCI-H322M lung
  growth: 96.9%
HOP-62 NSCLC
  growth: 90.4%
NCI-H460 lung
  growth: 96.5%
HOP-92 NSCLC
  growth: 70.7%
NCI-H522 lung
  growth: 77.3%
A549/ATCC NSCLC
  growth: 79.6%
786-0 renal
  growth: 96.9%
COLO 205 colon
  growth: 86.3%

## CNC(=O)c1cc(Oc2ccc3nc(NC(=O)c4cc(C(F)(F)F)cc(C(F)(F)F)c4)sc3c2)ccn1
NCI-H23 lung
  growth: 20.2%
NCI-H226 lung
  growth: 23.3%
NCI-H322M lung
  growth: 15.1%
HOP-62 NSCLC
  growth: 16.3%
NCI-H460 lung
  growth: 15.7%
HOP-92 NSCLC
  growth: -32.5% (active)
NCI-H522 lung
  growth: -9.54% (active)
A549/ATCC NSCLC
  growth: 17.8%
786-0 renal
  growth: 9.65% (active)
COLO 205 colon
  growth: 19.1%

## O=C(/C=C/C12c3ccccc3C(c3ccccc31)C1C(=O)NC(=O)C12)c1cccs1 (stereo not given)
NCI-H23 lung
  growth: 37.4%
NCI-H226 lung
  growth: 73.4%
NCI-H322M lung
  growth: 31.9%
HOP-62 NSCLC
  growth: 41.3%
NCI-H460 lung
  growth: 17.3%
HOP-92 NSCLC
  growth: 37.1%
NCI-H522 lung
  growth: 28%
A549/ATCC NSCLC
  growth: 43.5%
786-0 renal
  growth: 43.4%
COLO 205 colon
  growth: 44%

## COc1ccccc1/C=C/C1=C(C)CCC(c2ccccc2OC)C1C (stereo not given)
NCI-H23 lung
  growth: 26.8%
NCI-H226 lung
  growth: 45.8%
NCI-H322M lung
  growth: 33.4%
HOP-62 NSCLC
  growth: 17.3%
NCI-H460 lung
  growth: 3.73% (active)
HOP-92 NSCLC
  growth: -35% (active)
NCI-H522 lung
  growth: -45% (active)
A549/ATCC NSCLC
  growth: 21.2%
786-0 renal
  growth: 12%
COLO 205 colon
  growth: -45.3% (active)

## CCCCCCC/C=N/NC(=O)c1ccc(-n2cc(-c3ccccc3)nn2)cc1
NCI-H23 lung
  growth: 87.6%
NCI-H226 lung
  growth: 85.2%
NCI-H322M lung
  growth: 86.3%
HOP-62 NSCLC
  growth: 95.8%
NCI-H460 lung
  growth: 98.4%
HOP-92 NSCLC
  growth: 87.1%
NCI-H522 lung
  growth: 79.9%
A549/ATCC NSCLC
  growth: 96%
786-0 renal
  growth: 92.2%
COLO 205 colon
  growth: 110%

## COc1ccc(-c2ccc(-c3ccc(C(=N)N)o3)o2)cc1
NCI-H23 lung
  growth: 35.6%
NCI-H226 lung
  growth: 78.2%
NCI-H322M lung
  growth: 56.1%
HOP-62 NSCLC
  growth: 46.4%
NCI-H460 lung
  growth: 0.541% (active)
HOP-92 NSCLC
  growth: 27%
NCI-H522 lung
  growth: 1.71% (active)
A549/ATCC NSCLC
  growth: 1.8% (active)
786-0 renal
  growth: 21.9%
COLO 205 colon
  growth: -45.8% (active)

## COc1cc(-c2ccc(-c3ccc(C(=N)N)s3)s2)cc(OC)c1OC
NCI-H23 lung
  growth: 71.5%
NCI-H226 lung
  growth: 89.4%
NCI-H322M lung
  growth: 69.1%
HOP-62 NSCLC
  growth: 69.9%
NCI-H460 lung
  growth: 17.3%
HOP-92 NSCLC
  growth: 33.6%
NCI-H522 lung
  growth: 61.5%
A549/ATCC NSCLC
  growth: 32.8%
786-0 renal
  growth: 9.32% (active)
COLO 205 colon
  growth: -61.8% (active)

## CCCC[N+]1(C)CCN=C1Cc1ccccc1 (stereo not given)
NCI-H23 lung
  growth: 101%
NCI-H226 lung
  growth: 97.6%
NCI-H322M lung
  growth: 99.9%
HOP-62 NSCLC
  growth: 105%
NCI-H460 lung
  growth: 110%
HOP-92 NSCLC
  growth: 90.9%
NCI-H522 lung
  growth: 88.5%
A549/ATCC NSCLC
  growth: 87.8%
786-0 renal
  growth: 101%
COLO 205 colon
  growth: 111%

## Cc1ccc(Nc2oc(-c3ccccc3)nc2[P+](c2ccccc2)(c2ccccc2)c2ccccc2)cc1
NCI-H23 lung
  growth: -51.8% (active)
NCI-H226 lung
  growth: -13.8% (active)
NCI-H322M lung
  growth: -21.6% (active)
HOP-62 NSCLC
  growth: -51.1% (active)
NCI-H460 lung
  growth: -81.7% (active)
HOP-92 NSCLC
  growth: -44.8% (active)
NCI-H522 lung
  growth: -57.4% (active)
A549/ATCC NSCLC
  growth: -25% (active)
786-0 renal
  growth: -77.5% (active)
COLO 205 colon
  growth: -34.7% (active)

## CC1=C([Se]CC(OC(=O)[C@@H](CO)NC(=O)OC(C)(C)C)C(=O)NCCCCCC(=O)OCc2ccccc2)C(=O)c2ccccc2C1=O (stereo not given in full)
NCI-H23 lung
  growth: -77.8% (active)
NCI-H226 lung
  growth: -85.4% (active)
NCI-H322M lung
  growth: -74% (active)
HOP-62 NSCLC
  growth: -100% (active)
NCI-H460 lung
  growth: -4.97% (active)
HOP-92 NSCLC
  growth: -75.3% (active)
NCI-H522 lung
  growth: -94.6% (active)
A549/ATCC NSCLC
  growth: -24% (active)
786-0 renal
  growth: -97.3% (active)
COLO 205 colon
  growth: 10.2%

## COc1ccc(-c2ccc(-c3ccc(C(=N)N)nc3)s2)cc1
NCI-H23 lung
  growth: -29.9% (active)
NCI-H226 lung
  growth: 83.4%
NCI-H322M lung
  growth: -19.8% (active)
HOP-62 NSCLC
  growth: -54.9% (active)
NCI-H460 lung
  growth: -85.1% (active)
HOP-92 NSCLC
  growth: 77.9%
NCI-H522 lung
  growth: -44.9% (active)
A549/ATCC NSCLC
  growth: -56.7% (active)
786-0 renal
  growth: -84.2% (active)
COLO 205 colon
  growth: -52.2% (active)

## CN(C)C(=O)OCc1ccc2c(Cl)cc(Cl)c(O)c2n1
NCI-H23 lung
  growth: 51.2%
NCI-H226 lung
  growth: 68.3%
NCI-H322M lung
  growth: 53.8%
HOP-62 NSCLC
  growth: 27.3%
NCI-H460 lung
  growth: 31.3%
HOP-92 NSCLC
  growth: 58.8%
NCI-H522 lung
  growth: 65.1%
A549/ATCC NSCLC
  growth: 25%
786-0 renal
  growth: 48.7%
COLO 205 colon
  growth: 104%

## CCOC(=O)c1c2c(n3ccc(NC(=O)CCN4CCCC4)cc13)C(=O)c1ncccc1C2=O
NCI-H23 lung
  growth: -72.5% (active)
NCI-H226 lung
  growth: 63.6%
NCI-H322M lung
  growth: -76.7% (active)
HOP-62 NSCLC
  growth: -68.5% (active)
NCI-H460 lung
  growth: -79.9% (active)
HOP-92 NSCLC
  growth: 56.2%
NCI-H522 lung
  growth: -37% (active)
A549/ATCC NSCLC
  growth: -66.6% (active)
786-0 renal
  growth: -88.2% (active)
COLO 205 colon
  growth: 15.4%

## Cc1nn(-c2ccccc2)c(Oc2ccccc2)c1/C=N/NC(=O)Cn1c(=O)sc2ccccc21
NCI-H23 lung
  growth: 37.4%
NCI-H226 lung
  growth: 69.8%
NCI-H322M lung
  growth: 74.9%
HOP-62 NSCLC
  growth: 57.4%
NCI-H460 lung
  growth: 55.6%
HOP-92 NSCLC
  growth: 50.1%
NCI-H522 lung
  growth: 40.6%
A549/ATCC NSCLC
  growth: 37.5%
786-0 renal
  growth: 74.5%
COLO 205 colon
  growth: 28.5%

## Nc1c(C(=O)c2ccc(Cl)cc2)sc(Nc2ccccc2)c1-c1nc2ccccc2s1
NCI-H23 lung
  growth: 17%
NCI-H226 lung
  growth: 49.9%
NCI-H322M lung
  growth: 30.5%
HOP-62 NSCLC
  growth: -7.72% (active)
NCI-H460 lung
  growth: -0.299% (active)
HOP-92 NSCLC
  growth: -18.7% (active)
NCI-H522 lung
  growth: 7.38% (active)
A549/ATCC NSCLC
  growth: 17.8%
786-0 renal
  growth: 8.1% (active)
COLO 205 colon
  growth: 51.4%

## C[C@@H]1N=C(c2ccc(Cl)cc2Cl)Nc2nc3ccccn3c2C1=O
NCI-H23 lung
  growth: 61.4%
NCI-H226 lung
  growth: 75.7%
NCI-H322M lung
  growth: 63.7%
HOP-62 NSCLC
  growth: 52.6%
NCI-H460 lung
  growth: 18.7%
HOP-92 NSCLC
  growth: 55.9%
NCI-H522 lung
  growth: 28.9%
A549/ATCC NSCLC
  growth: 40.6%
786-0 renal
  growth: 73.2%
COLO 205 colon
  growth: 22.3%

## CCOC(=O)c1cc(C(=O)c2cc(OC)cc(OC)c2)n2ncccc12
NCI-H23 lung
  growth: 45.8%
NCI-H226 lung
  growth: 57.5%
NCI-H322M lung
  growth: 72.5%
HOP-62 NSCLC
  growth: 30.7%
NCI-H460 lung
  growth: 14.7%
HOP-92 NSCLC
  growth: 47.1%
NCI-H522 lung
  growth: 25.4%
A549/ATCC NSCLC
  growth: 35.3%
786-0 renal
  growth: 34.2%
COLO 205 colon
  growth: -13.2% (active)

## O=C(c1ccc(F)cc1)C1CCN(CCn2c(=O)[nH]c3ccccc3c2=O)CC1
NCI-H23 lung
  growth: 99.6%
NCI-H226 lung
  growth: 97.8%
NCI-H322M lung
  growth: 105%
HOP-62 NSCLC
  growth: 108%
NCI-H460 lung
  growth: 122%
HOP-92 NSCLC
  growth: 87.8%
NCI-H522 lung
  growth: 82.9%
A549/ATCC NSCLC
  growth: 107%
786-0 renal
  growth: 97%
COLO 205 colon
  growth: 103%

## COc1ccc(N/N=C/c2ccc3c(c2)Sc2ccccc2N3C)cc1
NCI-H23 lung
  growth: 76.8%
NCI-H226 lung
  growth: -68.4% (active)
NCI-H322M lung
  growth: 77.1%
HOP-62 NSCLC
  growth: 66.9%
NCI-H460 lung
  growth: 28.9%
HOP-92 NSCLC
  growth: 67.5%
NCI-H522 lung
  growth: 46.9%
A549/ATCC NSCLC
  growth: 57.2%
786-0 renal
  growth: 88.4%
COLO 205 colon
  growth: 102%
